Sampled rows, rich in hits. Any-hit rate of the full collection: about 4.1%.
ABHD5-PLIN5 inh – inhibitors of human ABHD5-perilipin-5 interaction; Q00G26+Q8WTS1; Split G. princeps luciferase complementation, luminescence, 4 h; inhibition, % at 4 µM; 360,000 compounds, 0.78% hits;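 active = inhibition above the mean inhibition across every tested compound plus 3 SD, cut at about 22% in these data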;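 also: 0% = DMSO only wells and the 100% control is not disclosed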
MBD2 inh – MBD2-methylated oligo binding inhibition; inhibition, % at 4.4 µM; 370,000 compounds, 0.31% hits; TR-FRET, MBD2 binding to methylated oligonucleotide; AID 686964; Q9UBB5; in the data active = inhibition above about 13%
LEDGF integ inh – blocks HIV-1 LEDGF/p75-dependent DNA integration; TR-FRET IN-LEDGF/p75 DNA integration, Eu/Cy5; inhibition, % at 3.7 µM; 370,000 compounds, 0.64% hits; AID 743269;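 active = inhibition above the screen-wide mean plus 3 SD, cut at about 13% in these data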;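 also: signal is the Cy5 over europium emission ratio at 671 and 618 nm; 0% = plate median of compound wells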
UHRF1 MBD2 ctr – human UHRF1 methylated DNA binding inhibitors. Q96T88. UHRF1 binding to methylated oligo, TR-FRET. inhibition, % at 4.4 µM. 370,000 compounds, 0.75% hits; in the data active = inhibition above about 21%;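 also: UHRF1 SRA domain binding a hemimethylated CpG hairpin DNA probe; 0% = median of test compound wells and 100% = reference inhibitor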
rCAG binder – binds r(CAG) RNA repeats; r(CAG) RNA repeat, TO-PRO-1 dye displacement fluorescence; inhibition, % at 3 µM; 370,000 compounds, 1.3% hits; AID 651821;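 active = inhibition above the plate cutoff, the mean of all test compounds on that plate plus 3 SD, cut at about 35% in these data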;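 also: 0% = DMSO alone and 100% = 100 µM mitoxantrone as full dye displacement; higher means more dye released from RNA so lower well fluorescence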
PRMT1 FP inh – inhibitors of human PRMT1; Q99873; recombinant PRMT1, activity-based probe fluorescence polarization; inhibition, % at 2.79 µM; 370,000 compounds, 1.3% hits; AID 652257;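 active = inhibition above about 21% made by adding two undisclosed values, limit read from the data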
Target sequence (Q99873 whole entry, looked up): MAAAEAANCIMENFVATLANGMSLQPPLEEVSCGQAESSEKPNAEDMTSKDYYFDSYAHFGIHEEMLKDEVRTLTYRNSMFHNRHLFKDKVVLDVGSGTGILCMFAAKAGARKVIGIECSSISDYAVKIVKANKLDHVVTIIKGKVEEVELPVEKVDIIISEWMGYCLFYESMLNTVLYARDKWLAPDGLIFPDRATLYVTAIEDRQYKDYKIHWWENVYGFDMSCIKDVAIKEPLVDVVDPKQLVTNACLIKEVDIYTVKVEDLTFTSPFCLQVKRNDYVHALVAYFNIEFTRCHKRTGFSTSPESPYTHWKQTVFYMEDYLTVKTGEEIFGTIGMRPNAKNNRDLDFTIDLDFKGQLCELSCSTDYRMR
ABHD5-PLIN5 conf – ABHD5-PLIN5 interaction inhibition, confirmed. biochemical ABHD5-PLIN5 interaction, luminescence. 2,200 compounds, 67% hits. AID 651612. shares compounds with ABHD5-PLIN5 inh. inhibition, % at 4 µM; in the data active = inhibition above about 23%;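 also: 0% = DMSO vehicle wells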
HNF4 split-luc – counter-screen for ABHD5-PLIN5 inhibitors: HNF4 split-luciferase. shares compounds with ABHD5-PLIN5 inh. HNF4 dimerization, luminescence, biochemical. inhibition, % at 4 µM. 2,200 compounds, 77% hits;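 active = mean inhibition across replicate wells exceeding the computed hit threshold, cut at about 13% in these data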;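 also: light from luciferase halves that rejoin when HNF4 fusion proteins dimerize; 0% = DMSO only wells and the 100% control is not given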
The depositor's hits bear a star; . = not tested or not shown.

SMILES	ABHD5-PLIN5 inh	MBD2 inh	LEDGF integ inh	UHRF1 MBD2 ctr	rCAG binder	PRMT1 FP inh	ABHD5-PLIN5 conf	HNF4 split-luc
COc1ccc2[nH]c3c(c2c1)CCN[C@]31C(=O)N(Cc2cn(Cc3ccccc3)nn2)c2ccccc21	.	7	6	16	9	0	.	.
COc1ccc(CN(C(=O)/C=C/C(=O)c2ccc(OC)cc2O)C(C(=O)NC2CCCCC2)c2ccncc2)cc1 (configuration not stated)	6	-3	0	-2	-1	-3	.	.
CCC(C(=O)Nc1ccccc1N1CCCC1)c1ccccc1Cl (configuration not stated)	.	-1	0	-3	-1	0	.	.
CC(C)c1ccc(-c2nc(N3CCCCC3)[nH]c(=O)c2C#N)cc1	2	-1	0	0	3	1	.	.
O=C(/C=C/c1cccnc1)c1ccc(O)cc1	29*	-3	-4	3	1	4	49*	48*
COc1cccc(C2CC(c3ccccc3Cl)Nc3nc(N)nn32)c1 (configuration not stated)	23*	-1	-3	3	5	1	7	2
CN1CCC(N2CCN(C3CN(Cc4cn(Cc5ccc(F)cc5)nn4)S(=O)(=O)C3)CC2)CC1 (configuration not stated)	0	10	1	18	2	-1	.	.
COC(=O)[C@]12C[C@H](CC(=O)NCc3cccs3)C(=O)N(Cc3ccco3)C1=C[C@H](C(C)C)O[C@@H]2C1CC1	.	2	0	3	1	1	.	.
CCOC(=O)COc1ccc(/C=C/[N+](=O)[O-])c(OCC(=O)OCC)c1	28*	4	3	9	8	11	62*	95*
CS(=O)(=O)c1ncc(Cl)c(C(=O)Nc2ccc(OC(F)F)cc2)n1	75*	.	.	.	.	.	89*	103*
CCOC(=O)C1=C(C)N=c2s/c(=C\c3ccc(OCC(=O)O)cc3)c(=O)n2C1c1ccccc1OC (configuration not stated)	-11	6	-2	-1	31	17	.	.
COc1ccc(N2C(=O)CC(N3CCN(c4ccc(S(=O)(=O)N5CCCC5)cc4)CC3)C2=O)cc1 (configuration not stated)	5	2	0	7	-1	1	.	.
O=S(=O)(/N=S1/CC=CCN1S(=O)(=O)c1ccccc1)c1ccccc1 (configuration not stated)	71*	.	.	.	.	.	60*	101*
O=C(c1ccc2ncsc2c1)N1CCN(c2ccccc2Cl)CC1	1	5	3	1	-2	17	.	.
CC(C)C[C@H]1COc2cc(Br)ccc2S(=O)(=O)N1Cc1cn(Cc2ccc(F)cc2)nn1	.	-6	0	-4	1	1	.	.
COCCCN1C(=O)[C@H](CC(=O)NCCc2ccccc2OC)[C@]2(C(=O)OC)CCCCC=C12	.	4	-5	1	2	-2	.	.
O=C(CSc1nc2ccccc2c(=O)[nH]1)c1ccc(O)c(O)c1	6	3	10	1	13	23*	.	.
Cc1ccc(C(=O)N/C(=C\c2ccc(-c3ccc(Br)cc3)o2)C(=O)NCCCN(C)C)cc1	36*	-3	1	2	12	1	21	2
CCOc1ccc(S(=O)(=O)N(CC(=O)NCc2cccnc2)c2ccc(F)cc2)cc1	40*	-5	-5	0	0	0	1	-5
COc1cc2c(c(OC)c1)C(=O)O[C@H](C)C[C@@H]1O[C@H]1CCCCC(=O)C2	.	3	0	0	0	3	.	.
COC(=O)c1cn(-c2ccc(-c3noc4c3C(=O)N(CC(=O)N3CCOCC3)CC4)cc2)nn1	.	11	3	8	2	2	.	.
Cc1ccc(-n2c(SCc3cccc4ccccc34)nnc2-c2ccccn2)cc1	.	-4	3	0	3	-8	.	.
Cc1ccc(C(=O)N(CCCN(C)C)c2nc3ccc(Cl)cc3s2)cc1C	28*	3	-4	1	1	3	22	12
Cc1cc(C)c(NC(=O)CSc2nnc(-c3ccncc3)n2Cc2ccco2)c(C)c1	3	4	-1	4	-4	1	.	.
Cc1[nH]c2ccccc2c1CC(=O)Nc1ccc(Nc2cccnc2)c(-c2ccc(Cl)c(Cl)c2)c1	.	-1	-1	-3	14	2	.	.
SMILES	ABHD5-PLIN5 inh	MBD2 inh	LEDGF integ inh	UHRF1 MBD2 ctr	rCAG binder	PRMT1 FP inh	ABHD5-PLIN5 conf	HNF4 split-luc
O=C(C[n+]1ccc2ccccc2c1)c1ccc2ccc3ccccc3c2c1	28*	3	1	-27	25	-3	10	4
CN1CCCC1CCOC(C)(c1ccccc1)c1ccc(Cl)cc1 (configuration not stated)	25*	-1	-3	0	5	3	33*	17*
Cc1cccc2cc(/C=C/C(=O)c3ccco3)c(Cl)nc12	42*	0	1	3	7	6	73*	63*
CC(C)N1C/C(=C/c2cccnc2)C(=O)/C(=C/c2cccnc2)C1	41*	-1	2	3	4	2	86*	67*
CCCCCCn1c(-c2ccc(Cl)cc2Cl)csc1=Nc1ccccc1	.	0	-2	-1	3	-2	.	.
CCOC(CN=c1nc(N(C)C)ss1)OCC	81*	0	-2	-13	-1	1	78*	101*
CC(C)(C)NC(=O)C(c1ccncc1)n1c(=O)c(-c2ccco2)nc2ccccc21 (configuration not stated)	48*	-7	6	-8	19	0	44*	14*
O=C1Nc2ccc(Cl)cc2/C1=C/C1CC=CCC1 (configuration not stated)	30*	-1	0	-4	-1	0	55*	39*
Cc1ccc(NC(=O)C2=C(c3ccccc3)S(=O)(=O)CCS2(=O)=O)cc1	83*	5	-2	7	1	62*	100*	110*
Cc1c(CN2CCC(CO)(Cc3cccc(C(F)(F)F)c3)CC2)c2ccccc2n1C	28*	2	1	1	2	1	19	7
COC(=O)c1sccc1NC(=O)C1CC=CCC1C(=O)O (configuration not stated)	-5	6	-3	1	2	1	.	.
C=C1C(=O)[C@]23C[C@H]1CC[C@H]2[C@]1(C)[C@@H](OC(C)=O)CC[C@@](C)(C(=O)O)[C@H]1C[C@@H]3O	52*	4	2	-1	3	9	53*	105*
COC(=O)c1ccc(/C=C/C(=O)c2cccc(OC)c2)cc1	14	-3	-1	-3	1	5	.	.

Screening results: PubChem BioAssay, The Scripps Research Institute Molecular Screening Center
